In PubChem BioAssay AID521 (Sanford-Burnham Center for Chemical Genomics, 2006):
Hit rate of the full screen: of about 110,000 compounds, about 730 (0.66%) were called active. No stated cut-off is given here; in the data, active means inhibition above about 50%; inconclusive means no clear call, values can overlap the other calls; inactive means below that. The entries come from a sample that favours actives as a whole.

Each molecule was assayed against Tyrosine-protein phosphatase non-receptor type 7 (Homo sapiens) (UniProt P35236) (assay: inhibitors of human HePTP phosphatase, primary screen, biochemical, absorbance, leukemia target (AID 521;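 further: plate controls were vehicle for no effect and reference inhibitor for full effect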)). Conditions: recombinant HePTP phosphatase activity, OD absorbance; at 20 µM; active compounds read high.
Chain of Tyrosine-protein phosphatase non-receptor type 7 (Homo sapiens) (P35236 whole entry, looked up): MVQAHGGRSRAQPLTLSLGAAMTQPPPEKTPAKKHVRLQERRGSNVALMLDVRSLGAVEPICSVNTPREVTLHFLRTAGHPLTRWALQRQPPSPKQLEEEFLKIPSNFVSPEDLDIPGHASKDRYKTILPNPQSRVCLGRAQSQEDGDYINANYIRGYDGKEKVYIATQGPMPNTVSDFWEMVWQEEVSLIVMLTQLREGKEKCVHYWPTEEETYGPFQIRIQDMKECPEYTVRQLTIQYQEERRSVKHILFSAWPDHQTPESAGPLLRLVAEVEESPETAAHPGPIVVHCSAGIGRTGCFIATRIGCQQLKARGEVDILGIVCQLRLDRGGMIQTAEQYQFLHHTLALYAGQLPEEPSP
In the case of `Cc1cc(NC(=O)C2CC3CCC2C3)no1` (centres undefined), the inhibition is reported as -16.7% (inactive). In the case of `O=C1c2ccc3c4c(ccc(c24)C(=O)N1CCOc1ccccc1)CC3`, the inhibition is reported as 3.5% (inactive). In the case of `CC(C)=CC1C(C(=O)Nc2ccc(C)cn2)C1(C)C` (centres undefined), the inhibition is reported as -10.2% (inactive). `O=C(c1ccc2c(c1)OCO2)N1CCOCC1` was tested, and the inhibition was 104% (active). For `Nn1c(NCc2ccccc2)nc2ccccc21`, the inhibition was -4.8% (inactive). In the case of `Nc1nc2nonc2nc1Nc1ccccc1`, the inhibition is reported as 0.4% (inactive). For `O=C(O)c1cccc(N2C(=O)c3ccc4c5c(ccc(c35)C2=O)CC4)c1`, the inhibition was 103% (active). `CC(=O)C1=C(O)C(=O)N(CCN2CCNCC2)C1c1ccc(C)cc1` (centres undefined) was tested, and the inhibition was 6% (inactive). For `O=C(O)CCCCCCCCCCN1C(=O)/C(=C/c2ccc(Br)cc2)SC1=S`, the inhibition was 70.7% (active). With `COc1ccc(CC(=O)Nc2ccc(-c3ccc(NC(=O)Cc4ccc(OC)cc4)c(OC)c3)cc2OC)cc1` the inhibition was -17.3% (inactive). `O=C(CCCN1C(=O)/C(=C/c2ccccc2)SC1=S)Nc1ccccc1C(=O)O` was tested, and the inhibition was 10.4% (inactive). In the case of `O=Cc1ccc(/C=C2/SC(=S)N(c3cccc(Cl)c3)C2=O)cc1`, the inhibition is reported as 4.5% (inactive). `Cc1cccc(N2C(=O)S/C(=C/c3ccc(N(C)C)cc3)C2=O)c1` was tested, and the inhibition was -1.4% (inactive). In the case of `COC(=O)CCN(C(=O)c1ccc(F)cc1)c1ccccn1`, the inhibition is reported as -21.6% (inactive). For `Cc1[nH]n(-c2ccccc2)c(=O)c1C(=O)C(F)(F)F`, the inhibition was 3.1% (inactive). `COc1cc(C(=O)N2CCC(Cc3ccccc3)CC2)c([N+](=O)[O-])cc1OC` was tested, and the inhibition was -4.3% (inactive). `N#Cc1c(N)nc2cc(N)ccc2c1-c1ccc(O)cc1` was tested, and the inhibition was 104% (active). `COC(=O)c1c(-c2ccc(Br)cc2)csc1NC(=O)CCCC(=O)O` was tested, and the inhibition was 8.8% (inactive). In the case of `O=C1NN(c2ccccc2)C(=O)/C1=C/c1cccc(F)c1`, the inhibition is reported as 7.6% (inactive). `COc1cc2c(cc1C)/C(=N/OC(=O)c1ccc(OC)c([N+](=O)[O-])c1)CCC2` was tested, and the inhibition was -10.5% (inactive). With `CN1CN=C2SC3(COC(c4cccc(Br)c4)OC3)C(=O)N2C1` (centres undefined) the inhibition was -17.5% (inactive). In the case of `CCCCOc1c([N+](=O)[O-])cc([N+](=O)[O-])c2nsnc12`, the inhibition is reported as 10.8% (inactive). In the case of `COc1ccc(-c2nnc(SCC(=O)NN)n2-c2ccccc2)cc1`, the inhibition is reported as -0.1% (inactive). In the case of `COc1ccc(C=Nc2ccc(Sc3ccc([N+](=O)[O-])cc3)cc2)cc1OC`, the inhibition is reported as -1.2% (inactive). `O=[N+]([O-])c1ccc(N2CCN(CCO)CC2)cc1NC(c1ccccc1)c1ccccc1` was tested, and the inhibition was -10.6% (inactive). `CN(C)c1ccc(/C=C2\SC(=S)N(c3cccc(C(=O)O)c3)C2=O)cc1` was tested, and the inhibition was 104% (active). For `O=C(O)c1cc(-c2ccc(C=C3C(=O)c4ccccc4C3=O)o2)ccc1O`, the inhibition was 102% (active). `O=C(COc1cc2oc(=O)c3c(c2cc1Cl)CCCC3)OCc1ccccc1` was tested, and the inhibition was 7% (inactive). For `Cc1ccc2ccc3cccc(S(=O)(=O)O)c3c2n1`, the inhibition was 2.1% (inactive). In the case of `COc1ccc(/C=N/n2cnc3sc4c(c3c2=O)CCCC4)cc1OC`, the inhibition is reported as 1.7% (inactive). With `COc1cccc(/C=C(/C#N)C(=O)Nc2ccc(F)cc2)c1O` the inhibition was 9.6% (inactive). With `COc1cccc(C(=O)N2N=C(c3ccc(F)cc3)CC2(O)C(F)(F)F)c1` (centres undefined) the inhibition was 4.2% (inactive). With `CCOc1ccc(N/C(=N\S(=O)(=O)c2ccc(NC(C)=O)cc2)Nc2nc(C)cc(C)n2)cc1` the inhibition was 104% (active). In the case of `O=C1NC(c2ccc(Br)cc2)=N/C1=C/c1ccccc1`, the inhibition is reported as -7.8% (inactive). `Cc1oc2ccccc2c1/C=N/n1cnc2sc3c(c2c1=O)CCCC3` was tested, and the inhibition was -2.6% (inactive). `CC(=O)n1nc(C)c2c1C[C@@H]1[C@H]2C1(C)C` was tested, and the inhibition was 2.1% (inactive). With `CCOc1ccc(-c2cc(C(=O)Nc3cccc([N+](=O)[O-])c3)c3ccccc3n2)cc1` the inhibition was 11.5% (inactive). `COc1ccc(C(=O)Nc2nc3ccc(C)cc3s2)cc1Br` was tested, and the inhibition was 4.5% (inactive). With `CSc1nc(=O)n(C)c(C)c1C(C)=O` the inhibition was -0.4% (inactive). With `CC1(C)Cc2ccccc2C(N/N=C/c2c(O)ccc3ccccc23)=N1` the inhibition was 5% (inactive). `Cc1ccc(C(=O)Nc2ccccc2C(=O)NC2CCCCCC2)cc1` was tested, and the inhibition was 2.4% (inactive). `CCc1ccc2oc(-c3ccc(C)c(NC(=O)c4cc(OC)cc(OC)c4)c3)nc2c1` was tested, and the inhibition was -3.6% (inactive). `COc1ccc(Cl)cc1C(=O)Nc1ccc2c3c(cccc13)CC2` was tested, and the inhibition was -1.6% (inactive). For `O=C(Nc1ccc(I)cc1)c1ccc2nccnc2c1`, the inhibition was 8.3% (inactive). `Cn1cnnc1Sc1nc2c(c(=O)n(C)c(=O)n2C)n1Cc1ccc(F)cc1` was tested, and the inhibition was -3.2% (inactive). `CCN1C(=O)/C(=C\c2cn(CCOc3ccc(Br)cc3)c3ccccc23)SC1=S` was tested, and the inhibition was 2.4% (inactive). In the case of `O=[N+]([O-])c1ccc(C=NC23CN4CN(CN(C4)C2)C3)s1`, the inhibition is reported as 4.4% (inactive). In the case of `N/C(=C\C(=O)/C=C\c1ccccc1)C(Cl)(Cl)Cl`, the inhibition is reported as -0.8% (inactive). With `CCOc1cc(/C=N/NC(=O)c2cc(C)[nH]n2)ccc1Oc1ccc([N+](=O)[O-])cc1[N+](=O)[O-]` the inhibition was 6.3% (inactive). With `CC(=O)NC1=NC(=O)/C(=C\c2ccc(-c3cc([N+](=O)[O-])ccc3C)o2)S1` the inhibition was -13.7% (inactive). `O=C(N=Nc1c(O)[nH]c2ccc([N+](=O)[O-])cc12)c1cccc(Br)c1` was tested, and the inhibition was 56.4% (active). For `CCCOc1ccc(N2C(=O)CC(NCCc3ccc(Cl)cc3)C2=O)cc1` (centres undefined), the inhibition was -18.1% (inactive). With `O=C(O)C(Sc1nc2ccccc2s1)c1ccccc1` (centres undefined) the inhibition was -17.3% (inactive). With `Cc1cc(C)cc(NC(=O)CN2C(=O)c3ccccc3C2=O)c1` the inhibition was 4.6% (inactive). For `O=C1NC(=S)N/C1=C/c1ccc(-c2cccc(Br)c2)o1`, the inhibition was 3.7% (inactive). With `COc1cc2c(cc1NC(=O)c1c(-c3c(F)cccc3Cl)noc1C)oc1ccccc12` the inhibition was -5.8% (inactive). `OCCNCC(O)Cn1c2ccc(I)cc2c2cc(I)ccc21` (centres undefined) was tested, and the inhibition was -15.3% (inactive). For `Cc1cccc(N(CC(O)CN(C)C)S(=O)(=O)c2ccccc2)c1` (centres undefined), the inhibition was -7.9% (inactive). In the case of `Cc1ccccc1NC(=O)c1c(NC(=O)C(C)(C)C)sc2c1CCC(C)C2` (centres undefined), the inhibition is reported as 3.9% (inactive).
